The source of these data is PubChem BioAssay AID796 (Columbia University Molecular Screening Center, 2007).

In all, about 94,000 compounds went through this assay and about 410 (0.44%) were called active.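 Rule for the calls: active = inhibition above about 30% together with a positive call from visual inspection of the well image (limit read from the data); inconclusive = inhibition above a set limit but visual check negative; inactive = inhibition not above a set limit, visual check negative.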 The list comes from a sample in which actives are over-represented; it also holds similar structures and randomly drawn compounds.

This experiment in a line: inhibitors of IL-1B driven NFkB p65 nuclear import, primary screen, imaging, HUVEC, IL-1B stimulus, high-content imaging (AID 796).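 Note: nuclear over cytoplasmic p65 intensity ratio measured by imaging; 0% = IL-1B stimulated DMSO wells and 100% = unstimulated DMSO wells.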 As to conditions: HUVEC IL-1B NFkB p65 nuclear translocation imaging; at 2 µM; hits give high values.
In general, inhibition refers to the relative decrease from the control value, in per cent. For `CCCNC(=S)NC1CC2CCCC(C1)N2CC(C)C` (configuration not stated), the inhibition was -10.2% (inactive). With `Cc1ccc(N)cc1-n1c(C)ccc1C`, the inhibition is 4.3% (inactive). The result for `CC1(C)CC(=O)C=C(NCCCN2CCCC2=O)C1` reads 99.7% (active); that for `COC(=O)C(NC(=O)c1ccc(OC)cc1)(Nc1ncc(S(=O)(=O)c2ccc([N+](=O)[O-])cc2)s1)C(F)(F)F` (configuration not stated), 10.1% (inactive); that for `O=C(CN1CCCCCC1)Nc1ccc(Br)cc1Br`, 5.3% (inactive). For `O=C(NCCCCCCCCCNC(=O)C(F)(F)F)C(F)(F)F`, the inhibition is 8.3% (inactive). As for `C=CCn1c(COc2cccc3cccnc23)nnc1SCC(=O)OC`, the inhibition was 30.7% (active).

`Cc1cccc(NC(=O)c2ccc(OCC(=O)NCc3ccccc3)cc2)c1C`: the inhibition was 12.8% (inactive). With `COc1ccccc1OCc1nc2ccccc2s1`, the inhibition is 9.7% (inactive). Turning to `Cc1cccc(NC(=O)c2ccccc2NC(=O)C(C)(C)C)n1`, the inhibition is -6.8% (inactive). Regarding `COc1cccc(NC(=O)Cc2ccc(C)cc2)c1`, the inhibition was 3.1% (inactive). Under `O=C(COc1ccc(/C=N/NS(=O)(=O)c2ccccc2)cc1)NCCc1ccccc1` stands 3.5% (inactive); under `CCOc1ccc(Nc2nc(Cc3nnc(SCC(=O)NC4CCCC4)n3C)cs2)cc1`, -8.9% (inactive); under `COc1ccc(S(=O)(=O)N2CCOCC2)c(C)c1C`, -1.9% (inactive). `CCOc1ccc(S(=O)(=O)Nc2nc3cc(OC)ccc3s2)cc1`: the inhibition is -6% (inactive). In the case of `O=C(/C=C/Sc1ncn[nH]1)c1ccc(Cl)cc1`, the inhibition is 47.7% (active). Under `COC(CNC(=O)Cn1ncc2ccsc2c1=O)OC` stands -11.2% (inactive). The result for `CC(=O)Nc1ccc(S(=O)(=O)N2CCN(C(=O)c3ccccc3F)CC2)cc1` reads -10.6% (inactive); that for `COc1cc(OC)cc(C(=O)NC2CCN(C(=O)N3c4ccccc4Sc4ccccc43)CC2)c1`, -1.1% (inactive).

`Cc1ccc(-n2nc3c(c2NC(=O)c2ccc4c(c2)OCO4)CSC3)c(C)c1`: the inhibition was 36% (active). For `COc1nc(-c2ccc(Cl)cc2)ccc1-c1noc(-c2cccs2)n1`, the inhibition was -5.8% (inactive). The result for `CC(=O)Nc1ccc(C(=O)CSc2nnc(Cc3ccccc3)o2)cc1` reads -5.2% (inactive).

Regarding `O=C(Nc1nnc(CCOCCOCCc2nnc(NC(=O)c3ccco3)s2)s1)c1ccco1`, the inhibition was 2.1% (inactive). As for `CC1(C)CC(=O)C=C(NCCCNC2CCCCC2)C1`, the inhibition was 0% (inactive).

Turning to `CC(N)C12CC3CC(CC(O)(C3)C1)C2` (configuration not stated), the inhibition is -22.4% (inactive). Under `CC(C)CNS(=O)(=O)c1ccc(OCC(=O)Nc2ccc3c(c2)OCO3)c(Cl)c1` stands -10.8% (inactive); under `CCOc1ccccc1NC(=O)C1CCN(S(=O)(=O)c2c(C)nn(C)c2C)CC1`, 13.5% (inactive); under `CN(C)/C=C(\C#N)C(=O)c1cccnc1Oc1ccc(F)cc1F`, 5.5% (inactive). The result for `Cc1nnc(SCC(=O)N/N=C/c2cn(-c3ccccc3)nc2-c2ccc(F)cc2)n1-c1ccccc1` reads 16.3% (inactive); that for `CCOC(=O)c1cc(NC(=O)c2ccc(Cl)cc2)c(=O)oc1-c1ccccc1`, -5.2% (inactive); that for `CC(C)(CNC(=O)c1cc(=O)[nH]c2ccccc12)N1CCOCC1`, 31% (active). Under `CN(C)c1ccnc(Oc2ccc(F)cc2)c1C#N` stands -4.4% (inactive).
